Assay in all cases: qHTS profiling for inhibitors of Plasmodium falciparum proliferation (AID 504749); also: nearly all actives have a fitted effect of over 60% in size
Common to all, as to conditions: P. falciparum in erythrocytes, SYBR Green DNA, 72 h; series mostly up to 28.7 µM

One assay concerns 7G8. In short, it runs like this: (§1)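 SYBR Green fluorescence (ex 485 nm, em 535 nm) reports parasite DNA after 72 h compound exposure of infected red cells at 0.3% parasitemia, 2.5% hematocrit; signal normalized to 0.29 uM artemisinin and vehicle wells.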
A further assay deals with ATS95. In short, it runs like this:
as §1

The subject of a further assay is CP201. In short, it runs like this:
as §1

Another assay deals with CP203. The gist of the method: as §1
Another assay deals with CP250. In short, it runs like this: as §1
Another assay concerns CP256. The gist of the method:
as §1

The subject of a further assay is CP262. The gist of the method: as §1
The test system of a further assay is CP265. The gist of the method:
as §1

For another assay, the system named is CP269. The gist of the method:
as §1

In the next assay the test system is CP315. In short, it runs like this:
as §1

The next assay has as its system CP325. The gist of the method:
as §1

A further assay concerns CP329. The gist of the method:
as §1

The next assay concerns DIV30. In short, it runs like this:
as §1

A further assay deals with ECU. The gist of the method:
as §1

The subject of a further assay is N140. The gist of the method:
as §1

Another assay concerns PAD. In short, it runs like this: as §1
Another assay has as its system PC15. In short, it runs like this:
as §1

The subject of another assay is SC27B. The gist of the method: as §1
The subject of another assay is TAB113. The gist of the method: as §1
Another assay concerns TAB165. In short, it runs like this: as §1

The structures appear in SMILES notation. Results filed as inconclusive are left out. Active and inactive are the calls of the source. Calls follow the shape of the dose curve; as a rule, active = well fitted inhibition curve with a large enough effect; inconclusive = small, poorly fitted or top-dose-only effect; inactive = flat fitted curve, though single readings scatter.
Potency is read from the fitted curve at half-maximal effect.

As to `OCCN1CC(O)C(O)C(O)C1CO` (stereo not given), the Potency entry with 7G8, in the assay on ATS95, in the assay with CP201, with CP203, in the assay on CP250 and with CP256 was “inactive” in each case. The Potency result with CP262, with CP265, in the assay with CP269, in the assay with CP315, in the assay with CP325 and with CP329 was “inactive” throughout. Further, the Potency entry with DIV30, in the assay on ECU, with N140, with PAD, with PC15 and in the assay with SC27B was “inactive” each time. Further, the Potency result in the assay on TAB113 and in the assay on TAB165 was “inactive” in each case.

With `O=C1C(I)=CC(=C(c2cc(I)c(O)c(I)c2)c2ccccc2C(=O)O)C=C1I`, the Potency result in the assay on 7G8, in the assay with ATS95, in the assay with CP201, with CP203, with CP250 and in the assay with CP256 was “inactive” throughout. Further, the Potency result in the assay with CP262, with CP265, in the assay with CP269, in the assay on CP315, in the assay with CP325 and with CP329 was “inactive” throughout. For the same molecule, the Potency entry with DIV30, in the assay with ECU, in the assay with N140, with PAD, in the assay on PC15 and in the assay with SC27B was “inactive” in each case. Moreover, the Potency result in the assay on TAB113 and in the assay with TAB165 was “inactive” throughout.

Take `COc1cccc2c1C(=O)c1c(O)c3c(c(O)c1C2=O)C[C@@](O)(C(=O)CO)C[C@@H]3OC1CC(N)C(O)C(C)O1` (stereo not given in full): the Potency was 0.316 µM (active) with 7G8; 2 µM (active) in the assay on ATS95; 3.79 µM (active) in the assay on CP201; 4.78 µM (active) in the assay with CP203; 2.51 µM (active) in the assay on CP250; 2.24 µM (active) with CP256. Also, the Potency was 2.39 µM (active) with CP262; 3.98 µM (active) with CP265; 3.38 µM (active) with CP269; 6.75 µM (active) in the assay on CP315; 3.79 µM (active) in the assay with CP325; 1.9 µM (active) in the assay on CP329. Moreover, the Potency was 4.26 µM (active) with DIV30; 3.16 µM (active) with ECU; 2.51 µM (active) in the assay with N140; 2.24 µM (active) in the assay with PAD; 2 µM (active) with PC15; 2.51 µM (active) in the assay on SC27B. Further, the Potency in the assay with TAB113 is 2.51 µM (active); with TAB165, 2.24 µM (active).

As to `CC(O)C1CCC2C3CCC4CC(O)CCC4(C)C3CCC12C` (stereo not given), the Potency entry in the assay with 7G8, in the assay on ATS95, with CP201, in the assay with CP203, with CP250 and in the assay with CP256 was “inactive” in each case. Moreover, the Potency entry with CP262, in the assay on CP265, in the assay with CP269, with CP315, with CP325 and in the assay on CP329 was “inactive” in each case. The Potency entry with DIV30, in the assay on ECU, with N140, with PAD, in the assay on PC15 and in the assay on SC27B was “inactive” each time. The Potency result with TAB113 and in the assay on TAB165 was “inactive” throughout.

As to `Cc1ccccc1N1C(=O)c2cc(N)ccc2N/C1=C\F`, the Potency result in the assay on 7G8, with ATS95, in the assay on CP201, in the assay with CP203, in the assay on CP250 and with CP256 was “inactive” each time. For the same molecule, the Potency result in the assay on CP262, with CP265, with CP269, with CP315, in the assay with CP325 and in the assay with CP329 was “inactive” throughout. In addition, the Potency entry in the assay with DIV30, in the assay with ECU, with N140, with PAD, in the assay with PC15 and in the assay on SC27B was “inactive” each time. Besides, the Potency entry in the assay on TAB113 and in the assay with TAB165 was “inactive” in each case.

In the case of `C[n+]1c2cc(N)ccc2cc2ccc(N)cc21`, the Potency in the assay with 7G8 was 0.0631 µM (active); in the assay with ATS95, 1.12 µM (active); with CP201, 1.69 µM (active); with CP203, 1.07 µM (active); with CP250 it was 1.12 µM (active); in the assay with CP256, 1 µM (active). For the same molecule, the Potency is 1.35 µM (active) with CP262; 1.26 µM (active) in the assay with CP265; 0.953 µM (active) in the assay on CP269; 2.13 µM (active) in the assay on CP315; 0.953 µM (active) with CP325; 1.07 µM (active) in the assay on CP329. The Potency in the assay on DIV30 was 1.69 µM (active); in the assay on ECU, 1.26 µM (active); in the assay with N140, 0.631 µM (active); in the assay on PAD it was 1 µM (active); in the assay with PC15 it was 0.178 µM (active); with SC27B it was 1.58 µM (active). For the same molecule, the Potency with TAB113 was 0.891 µM (active); with TAB165 it was 0.398 µM (active).

As to `CCCCC(=O)OCC(=O)[C@]1(O)Cc2c(O)c3c(c(O)c2[C@H](OC2CC(NC(=O)C(F)(F)F)C(O)C(C)O2)C1)C(=O)c1c(OC)cccc1C3=O` (stereo not given in full), the Potency in the assay with 7G8 was 1.26 µM (active); in the assay on ATS95, 2 µM (active); in the assay on CP201 it was 4.78 µM (active); with CP203, 1.69 µM (active); in the assay with CP250 it was 2.51 µM (active); in the assay on CP256 it was 2 µM (active). Besides, the Potency was 1.9 µM (active) in the assay on CP262; 3.16 µM (active) with CP265; 1.69 µM (active) in the assay on CP269; 1.69 µM (active) in the assay on CP315; 3.38 µM (active) in the assay with CP325; 3.79 µM (active) in the assay on CP329. The Potency in the assay on DIV30 is 1.9 µM (active); in the assay on ECU, 2.51 µM (active); in the assay on N140 it was 2 µM (active); in the assay with PAD, 2.24 µM (active); in the assay on PC15, 3.55 µM (active); with SC27B, 2.51 µM (active). The figures for the Potency in the assay with TAB113 and with TAB165 were 2.51 µM (active) and 2.24 µM (active), respectively.

In the case of `C=C[C@H]1CN2CCC1C[C@H]2[C@H](O)c1ccnc2ccc(OC)cc12` (stereo not given in full), the Potency with 7G8 is 0.224 µM (active); in the assay with ATS95 it was 0.794 µM (active); in the assay on CP201, 2.13 µM (active); with CP203 it was 1.69 µM (active); in the assay with CP250, 1 µM (active); in the assay on CP256, 0.794 µM (active). In addition, the Potency in the assay with CP262 was 0.757 µM (active); in the assay on CP265, 0.562 µM (active); in the assay on CP269, 1.51 µM (active); in the assay on CP315, 1.69 µM (active); in the assay with CP325 it was 1.2 µM (active); in the assay on CP329, 1.69 µM (active). Also, the Potency was 0.953 µM (active) in the assay on DIV30; 0.251 µM (active) with ECU; 0.631 µM (active) with N140; 0.891 µM (active) in the assay on PAD; 0.447 µM (active) in the assay with PC15; 1 µM (active) in the assay on SC27B. The values for the Potency in the assay on TAB113 and in the assay with TAB165 were 0.708 µM (active) and 1.12 µM (active), respectively.

On to `CC1OC(OC2CCC3(C)C(CCC4C3CC(O)C3(C)C(C5=CC(=O)OC5)CCC43O)C2)CC(O)C1OC1CC(O)C(OC2CC(O)C(OC3OC(CO)C(O)C(O)C3O)C(C)O2)C(C)O1` (stereo not given), for which the Potency result in the assay on 7G8, in the assay with ATS95, with CP201, in the assay on CP203, in the assay with CP250 and in the assay on CP256 was “inactive” each time. In addition, the Potency result in the assay with CP262, in the assay with CP265, in the assay on CP269, in the assay with CP315, in the assay with CP325 and in the assay on CP329 was “inactive” throughout. Besides, the Potency result in the assay with DIV30, in the assay with ECU, with N140, in the assay on PAD, in the assay on PC15 and with SC27B was “inactive” throughout. Also, the Potency entry in the assay on TAB113 and with TAB165 was “inactive” throughout.

For `CCCCCCCCCCCCCCCC(=O)OC[C@H](O)[C@H]1OC[C@@H](O)[C@@H]1O`, the Potency entry in the assay with 7G8, in the assay with ATS95, with CP201, with CP203, in the assay on CP250 and with CP256 was “inactive” each time. Also, the Potency result in the assay with CP262, in the assay with CP265, in the assay with CP269, in the assay on CP315, with CP325 and in the assay on CP329 was “inactive” each time. For the same molecule, the Potency result in the assay with DIV30, with ECU, with N140, with PAD, in the assay with PC15 and with SC27B was “inactive” throughout. The Potency result with TAB113 and in the assay on TAB165 was “inactive” in each case.

As for `O=C(O)CC(O)CC(O)/C=C/c1c(C2CC2)nc2ccccc2c1-c1ccc(F)cc1` (stereo not given), the Potency result in the assay with 7G8, in the assay on ATS95, with CP201, in the assay on CP203, in the assay on CP250 and with CP256 was “inactive” in each case. For the same molecule, the Potency result in the assay with CP262, in the assay on CP265, in the assay with CP269, in the assay with CP315, in the assay on CP325 and with CP329 was “inactive” each time. Further, the Potency result in the assay on DIV30, with ECU, in the assay on N140, in the assay on PAD, in the assay on PC15 and with SC27B was “inactive” throughout. Also, the Potency entry in the assay on TAB113 and in the assay on TAB165 was “inactive” throughout.

(Values after PubChem BioAssay (NCATS).)
